Screening results: PubChem BioAssay, National Center for Advancing Translational Sciences (NCATS)
Shown are actives, neighbours in structure and some others; about 7.3% of the full set was active somewhere.
FLuc modulator: firefly luciferase modulation, counter-screen for miR-21 project. purified FLuc, Km substrates, luminescence inhibition. Potency, µM (titrated, usually from 57.5 µM), for the others: at the top dose activity change, negative = inhibition, hits mostly inhibitors. 360,000 compounds, 6.9% hits;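 note: plate controls were vehicle for no effect and reference inhibitor for full effect; nearly all actives have a fitted effect of over 55% in size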
Target sequence (P08659 whole entry, looked up): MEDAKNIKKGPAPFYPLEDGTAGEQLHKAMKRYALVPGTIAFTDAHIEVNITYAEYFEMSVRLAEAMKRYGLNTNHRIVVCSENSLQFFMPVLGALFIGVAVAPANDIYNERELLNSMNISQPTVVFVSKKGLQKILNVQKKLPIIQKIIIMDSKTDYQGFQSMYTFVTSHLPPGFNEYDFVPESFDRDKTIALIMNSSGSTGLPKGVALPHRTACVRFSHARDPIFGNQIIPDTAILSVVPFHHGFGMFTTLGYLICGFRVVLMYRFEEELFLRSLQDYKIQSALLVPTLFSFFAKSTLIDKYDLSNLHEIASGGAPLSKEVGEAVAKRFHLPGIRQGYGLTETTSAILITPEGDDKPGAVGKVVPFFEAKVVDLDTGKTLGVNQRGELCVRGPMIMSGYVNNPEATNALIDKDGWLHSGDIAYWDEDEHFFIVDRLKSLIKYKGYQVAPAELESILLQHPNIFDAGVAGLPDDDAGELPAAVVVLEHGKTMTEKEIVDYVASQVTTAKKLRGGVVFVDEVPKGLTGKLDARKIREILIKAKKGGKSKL
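Purified P. pyralis luciferase, 10 nM final, with Km-level 10 uM D-luciferin and 10 uM ATP in 50 mM Tris acetate pH 7.5, 10 mM Mg acetate, 0.01% Tween-20, 0.05% BSA; 6-point qHTS titration about 60 µM downward; luminescence read.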
ELG1 genotoxic: genotoxicity induction in ELG1-luciferase HEK293T cells. HEK293T ELG1-luciferase reporter, luminescence, 16 h. Potency, µM (doses to about 46 µM), inactives show at the top dose activity change, positive = activation, actives largely listed as activators. 330,000 compounds, 1.3% hits; note: % of control where 0% means no effect; nearly all actives have a fitted effect of over 60% in size
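Step 1: seed 2,000 HEK293T ELG1-luciferase cells per well. Step 2: add compound or DMSO, incubate 16 hr at 37 °C. Step 3: ONE-Glo, 30 min at room temperature, read luminescence.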
NPC1 promoter act: activators of NPC1 promoter; Huh7 NPC1 promoter luciferase reporter, 24 h; Potency, µM (highest dose often 9.22 µM), for inactives: at the highest dose activation, most hits filed as activators; 320,000 compounds, 2.4% hits; AID 485313; note: % of control where 0% means no effect; nearly all actives have a fitted effect of over 60% in size
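Stable NPC1-promoter luciferase Huh7 line; cpd (DMSO) 24 h, 37 °C, 5% CO2; Amplite luciferase reagent 10 min RT; luminescence readout. qHTS format.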
SMN2 splice up: SMN2 splice variant enhancement; HEK293 SMN2-luciferase splicing reporter, luminescence, 30-36 h; Potency, µM (top dose mostly 46.1 µM), for inactives: at the top dose activity change, positive = activation, usual class: activators; 210,000 compounds, 2.8% hits; AID 1458; note: % of control where 0% means no effect; nearly all actives have a fitted effect of over 55% in size
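HEK293 cells carry an SMN2 […]–luciferase reporter in which exon 7 inclusion puts luciferase in frame. Cells were plated 10-12 h before compound addition, then incubated 30-36 h at 37C. ONE-Glo luminescence was read; sodium butyrate at 4.5 mM final served as control.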
Rab9 promoter act: activates the Rab9 promoter; Potency, µM (series often up to 9.22 µM), for inactives: at the highest dose activation, negative = inhibition, hits mostly activators; Huh7 Rab9 promoter-luciferase reporter, luminescence, 24 h; 320,000 compounds, 2.8% hits; AID 485297; note: % of control where 0% means no effect; nearly all actives have a fitted effect of over 60% in size
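Luciferase signal after 10 min detection reagent at ambient indicates Rab9 promoter upregulation; stably transfected Huh7 cells were treated 24 h with compound in DMSO at 37 °C, 5% CO2.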
uPA generation: cell surface uPA generation inhibition. cell surface uPA generation assay, qHTS. 330,000 compounds, 0.31% hits. Potency, µM (titrated, usually from 38.3 µM), for the others: top-dose activity change, negative = inhibition, most hits filed as inhibitors. AID 540303; active = well fitted inhibition curve with a large enough effect; inconclusive = small, poorly fitted or top-dose-only effect; inactive = no such curve, though single readings can be large or run the other way; tested in mouse RAW 264.7 cells; note: % is set by controls: 0 for no effect and ±100 for the full control effect; nearly all actives have a fitted effect of over 55% in size
An asterisk follows results filed as active; ? = inconclusive; . = no result given; [ ] = dose if it differs, or a comment. Unless noted, calls come from the whole dose curve; as a rule, active = well fitted curve in the direction sought with a large enough effect; inconclusive = small, poorly fitted or top-dose-only effect, or another doubt; inactive = no such curve, though single readings can be large; an effect the other way counts as inactive or inconclusive. Potency is the fitted concentration of half-maximal effect.

SMILES	FLuc modulator	ELG1 genotoxic	NPC1 promoter act	SMN2 splice up	Rab9 promoter act	uPA generation
O=C(c1cc2c(=O)n3ccccc3nc2s1)N1CCOCC1	19µM*	4.1µM*	2.8µM*	11µM*	3.2µM*	1%
O=C1CCCc2nc(N3CCN(C(=O)c4ccco4)CC3)ncc21	27µM*	21µM*	4µM*	.	2.5µM*	-1%
O=C(CCc1cn(Cc2ccc(F)cc2)c2ccccc12)NCCc1ccc(Cl)cc1	1%	.	.	.	.	.
Cc1cc(C)cc(NC(=O)CSc2cc(C(=O)c3nccn3C)c3ccccc3n2)c1	-2%	10%	1%	-13%	-6%	1%
CC1=CC2C(C)(C)CC(=O)C[C@]2(C)CC1COc1ccc2c(c1)CC(=O)C=C2 (some centres not stated)	.	.	.	2%	.	.
CCOc1ccccc1C(=O)Nc1c(NC)c2ccccc2oc1=O	7%	.	.	-1%	.	.
C=CCOc1ccc(/C=C(\C#N)C(=O)Nc2ccccn2)cc1OC	3%	0%	1%	.	1%	0%
C=CCNC(=O)CSc1nnc(C(CC)N(C)C)n1C1CCCCC1 (configuration not stated)	-2%	3%	-3%	.	2%	5%
CCN(CC)c1ccc(C=Nc2ccccc2)c(O)c1	4.3µM*	6%	-8%	20%	-1%	-2%
O=C(Nc1ccc(CN2CCS(=O)(=O)CC2)cc1)c1ccc(F)cc1	-1%	-2%	1%	.	-2%	5%
C(#CCN1CCC(Cc2ccccc2)CC1)COCCOCc1ccccc1	1%	-7%	-4%	-10%	-2%	5%
O=C1N=C(N2CCOCC2)S/C1=C\c1ccncc1	-2%	-12%	1%	.	-3%	4%
COc1ccc(-c2cc(C(=O)Nc3sc4c(c3C#N)CCCC4)c3ccccc3n2)cc1	15µM*	-2%	-1%	-16%	0%	-4%
COC(=O)C1=C(C(=O)OC)[C@@H]2N(C)c3ccc(OC)cc3[C@@]23C[C@@H](C(=O)OC)N=C3N1	1%	5%	-2%	-1%[9.22 µM]	-4%	9%
O=C(Nc1cccc(Cl)c1Cl)c1cc2nc(-c3ccc(Cl)cc3)cc(C(F)(F)F)n2n1	-1%	.	.	-1%	.	.
COc1ccc(-c2noc(Cc3cccs3)n2)cc1	5.4µM*	?	?	17%	2.8µM*	4%
O=C(Nc1ccc(-c2nc3cccnc3s2)cc1)c1ccco1	1.1µM*	0.92µM*	0.5µM*	1.4µM*	0.45µM*	?
Cc1ccc(C)c(NC(=O)/C(C#N)=C/c2ccc[nH]2)c1	-4%	0%	24%	.	14%	-4%
C=CCn1c(N)c(C(=O)Nc2ccc(C)cc2)sc1=S	1.2µM*	?	?	20%	2.8µM*	-11%
Cc1ccc2oc(-c3cccc(NC(=O)c4ccc(Br)o4)c3)nc2c1	21µM*	?	9%	16%	11%	2%
O=C(c1cnn(-c2ccc(F)cc2)c1-n1cccc1)N1CCN(c2ccccc2)CC1	-9%	.	.	.	.	.
Nc1[nH]nc2c1NN(c1ccc(Cl)cc1Cl)N2	12µM*	?	?	?	30%	-5%
COc1ccc(C2=C(C)C(N3CCC(C(=O)Nc4ccc(F)cc4C)CC3)=NS2(=O)=O)cc1	-1%	.	.	.	.	.
COc1cc(C)ccc1OCCCCOc1ccccc1C(C)=O	?	6%	1%	-45%	-5%	-14%
CC(C)CN1CC[C@@]2(CCCN(S(=O)(=O)c3ccccc3)C2)C1	.	.	.	7%	.	.
O=C(Nc1ccc(-c2csc(-c3ccccc3)n2)cc1)c1ccccc1Cl	?	-2%	-4%	-1%	1%	?
CCOc1ccc(/C=N/n2c(C3CCCCC3)n[nH]c2=S)cc1	2%	3%	0%	.	-2%	8%
Cc1cc(OCC(=O)Nc2cccnc2)c2c(C)c(C)c(=O)oc2c1	0%	4%	0%	.	-8%	8%
O=C(Nc1nc2ccccc2[nH]1)c1ccccc1OC(F)F	0.95µM*	?	0.79µM*	.	0.5µM*	-5%
